# In the library only some 5.9% were active in any assay of this set; here they are far more common.
# DAX1 inh: DAX1 (NR0B1) inhibitors, primary screen, cell-based, HEK293, Gal4-DAX1, luciferase luminescence. Nuclear receptor subfamily 0 group B member 1 (Homo sapiens), P51843. HEK293 Gal4-DAX1 luciferase reporter. inhibition, % at 6.75 µM. hit rate 0.99% among 340,000. AID 504766, 2011;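 active means inhibition above the mean over all tested compounds plus 3 SD, cut at about 4.2% in these data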;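 further: 0% = DAX1-transfected cells with DMSO and 100% = empty-vector control cells with DMSO; inhibition shows as a rise in luminescence from relieved DAX1 repression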
# Target sequence (P51843 207-470 limits assumed): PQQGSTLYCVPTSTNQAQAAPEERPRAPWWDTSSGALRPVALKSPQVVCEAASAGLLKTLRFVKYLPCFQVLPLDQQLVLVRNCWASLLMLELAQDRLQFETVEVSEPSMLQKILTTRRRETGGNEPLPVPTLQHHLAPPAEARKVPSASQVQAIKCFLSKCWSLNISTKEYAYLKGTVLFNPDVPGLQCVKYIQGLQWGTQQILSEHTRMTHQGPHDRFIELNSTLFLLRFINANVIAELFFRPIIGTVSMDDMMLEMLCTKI
# FXN GAA850 act: FXN promoter activators, primary screen, cell-based, luciferase luminescence, HEK293 lucGAA850; activation, % at 6 µM; AID 540364, 2011; HEK293 lucGAA850 FXN promoter luciferase reporter, 24 h; percent of 10 µM SAHA response; hit rate 0.56% among 360,000;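 active means activation above the average of all compounds screened plus 3 SD, cutoff fixed separately per campaign, cut at about 7.5% in these data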;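 further: 0% = DMSO wells and 100% = 10 µM SAHA wells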
# HSP90 refold inh: HSP90 inhibitors, primary screen, cell lysate, luminescence; Rabbit reticulocyte lysate, luciferase refolding luminescence, 3 h; Heat shock protein HSP 90 (rabbit reticulocyte lysate; luciferase refolding); inhibition, % at 5.6 µM; AID 1789, 2009; hit rate 0.91% among 290,000;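 active means inhibition above the screen-wide mean plus 3 SD, computed separately per campaign, cut at about 16% in these data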;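 further: 0% = DMSO wells and 100% = 60 µM geldanamycin wells; inhibitors lower the luminescence because luciferase stays unfolded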
# HSF1 activator: HSF-1 activators, primary screen, NIH3T3-HGL cells, MG132 stress, luminescence, single point. NIH3T3-HGL HSF-1 luciferase reporter, 8 h; 100% = twice DMSO control signal. activation, % at 9 µM. hit rate 1.7% among 300,000. AID 504408, 2011;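 active means mean replicate activation of at least 50% with a set share of replicates each reaching 50%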;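 further: 0% = median of the neutral control wells and 100% = twice that signal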
# HSF1 inhib: HSF1 inhibitors in luciferase reporter cells, primary screen, cell-based, NIH3T3, luminescence | NIH3T3-HGL HSE-luciferase, MG132-induced, luminescence 8 h; hits give low values | activity change, negative = inhibition, % at 7.5 µM (by protocol) | hit rate 0.77% among 300,000;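 active means more than half of replicate wells show activity change below -50%, luminescence cut by over half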;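 further: luciferase reports HSF-1 transcriptional activity via heat shock element; 0% = median of DMSO wells and -100% = zero luminescence signal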
# AHR activator: AHR activators, primary screen, cell-based, luminescence, luciferase reporter, human; Aryl hydrocarbon receptor (Homo sapiens), P35869; AHR-responsive luciferase reporter cells; activation, % at 5 µM; hit rate 2.5% among 320,000; in the data active means activation above about 47%;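 further: 0% = vehicle wells and 100% = reference agonist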
# GAA30 counter: GAA30 FXN promoter activators, confirmation, counter-screen for GAA850 frataxin promoter activator project, cell-based, luminescence, HEK293, lucGAA30, triplicate; shares compounds with FXN GAA850 act; HEK293 lucGAA30 FXN promoter luciferase, 24 h; DMSO = 0%, 5 µM ipriflavone = 100%; AID 588350, 2011; activation, % at 6 µM; hit rate 66% among 1,900;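 active means mean activation above the mean of solvent-only control wells plus 3 SD, cut at about 22% in these data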;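 further: counterscreen of GAA850 promoter hits where activity marks nonselective or luminescence artifacts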
# FXN GAA850 conf: FXN GAA850 promoter activators in reporter cells, confirmation, cell-based, luminescence, HEK293 lucGAA850, triplicate | shares compounds with FXN GAA850 act | HEK293 lucGAA850 FXN promoter luciferase reporter, 24 h; 100% = activation by SAHA | activation, % at 6 µM | hit rate 86% among 1,900 | AID 588351, 2011;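 active means mean activation above a set limit taken from the primary screen, cut at about 8% in these data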;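 further: 0% = DMSO wells and 100% = 10 µM SAHA wells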
# * marks the source's active call; other numbers are inactive results; u = inconclusive; x = not tested or not shown.
SMILES,DAX1 inh,FXN GAA850 act,HSP90 refold inh,HSF1 activator,HSF1 inhib,AHR activator,GAA30 counter,FXN GAA850 conf
Cc1cccc(N2CCN(CC(=O)N(C3CCCC3)C3CCS(=O)(=O)C3)CC2)c1C (stereo not given),0,-1,x,x,x,1,x,x
O=C(O)c1ccn2c(C(=O)c3ccccc3)c(-c3ccccc3)cc2c1,0,-1,-1,8,0,-3,x,x
Nc1n[nH]c(N)c1N=Nc1ccc(Cl)cc1,-1,8.7*,-1,-12,-1,-1,71*,15*
ClC(/C=N/n1cnnc1)=C/c1ccccc1,-1,7.8*,0,42,17,0,59*,30*
COc1ccc(-n2c(SCC(=O)O)nc3sc4c(c3c2=O)CCCC4)cc1,2,8.3*,2,-25,-1,4,22*,15*
CC(C)(C)c1cc(NCCCn2ccnc2)n2ncc(-c3ccc(Cl)cc3)c2n1,1,-1,0,28,11,31,x,x
Cc1cc(C)n2c(SCC(=O)Nc3ccccc3C#N)nnc2n1,1,0,x,x,x,20,x,x
CCN(C(=O)c1ccco1)c1nc(-c2ccc(OC)cc2)cs1,3,8.3*,-5,48,26,5,110*,37*
CC(C)OC(=O)N(C)C[C@H]1OCc2cn(nn2)CCCC(=O)N([C@H](C)CO)C[C@@H]1C,-1,0,x,x,x,x,x,x
CCOC(=O)c1c(Nc2ccc(Cl)cc2)sc(/C=C2\C=Nc3ccccc32)c1O,-1,0,2,1,-3,10,x,x
C=CCNC(=O)c1c(Br)cnn1-c1ccc(C)cc1,x,8.2*,-2,45,8,33,105*,33*
CCCNC(=O)c1oc2ccc3c(c2c1C)C=CC(C)(C)O3,0,10*,-5,28,19,27,91*,41*
O=C(N=Nc1c(O)[nH]c2ccc(F)cc12)C1COc2ccccc2O1 (stereo not given),2,1,-3,-12,-12,25,x,x
Cc1ccccc1-c1ccc(C(=O)Nc2cccc(F)c2)o1,2,7.7*,-3,15,15,21,57*,17*
COc1ccc(NC(=O)c2ccco2)cc1NC(=O)c1cccs1,3,9.4*,-1,21,3,18,23*,7
Clc1ccccc1-c1nc2ccccc2c2nc3ccccc3n12,-1,1,-2,26,1,2,x,x
CCOC(=O)c1ccccc1OC(=O)CS(=O)c1ccccc1[N+](=O)[O-] (stereo not given),1,0,-1,24,27,2,x,x
O=C(CN1c2cccc3cccc(c23)S1(=O)=O)NC1CCCCC1,-1,2,x,x,x,1,x,x
CCOCCCNCc1ccc(OCCC(C)C)c(OC)c1,1,0,-4,-10,-1,1,x,x
O=C(COC(=O)c1cccnc1)c1ccc(Cl)cc1,1,11*,0,1,9,3,22*,5
COc1ccc(CNC(=O)c2c(-c3cc(Cl)c(OC)c(Cl)c3)noc2C)cc1,1,10*,1,2,-4,-1,17,11*
CCOC(=O)c1ccccc1NC(=O)Nc1ccc(OC)c(OC)c1,0,9.6*,1,0,-9,-2,17,10*
CCOC(=O)CSCC(=O)Nc1nnc(-c2cccc([N+](=O)[O-])c2)s1,0,2,-6,-14,2,-5,x,x
COCCCn1c(SCc2nc3ccccc3c(=O)[nH]2)nc2ccccc2c1=O,-1,1,0,19,8,34,x,x
CCN1C(=O)[C@H]2[C@H]3CN=C(SCc4ccc(Cl)cc4)N3[C@@](CC)(C(=O)OC)[C@H]2C1=O,-1,11*,x,x,x,x,23*,9.2*
SMILES,DAX1 inh,FXN GAA850 act,HSP90 refold inh,HSF1 activator,HSF1 inhib,AHR activator,GAA30 counter,FXN GAA850 conf
CCN(CC)C(=O)N1CCc2ccccc2C1CN1C(=O)c2ccccc2C1=O (stereo not given),0,-3,-2,-1,1,2,x,x
CCc1noc(C)c1C(=O)N1CCCSC1=Nc1ccccc1Cl,-1,-1,x,17,3,3,x,x
CCOC(=O)c1c(C)[nH]c(C(=O)OCCOc2ccccc2C)c1C,3,9.5*,9,-48,-29,x,98*,26*
CC1CCC2(CC1)NC(=O)N(CC(=O)Nc1cc(S(=O)(=O)N3CCCC3)ccc1Cl)C2=O (stereo not given),1,5,x,x,x,2,x,x
CCC(=O)Oc1ccc(C(=O)Nc2cccc(C(=O)NC(C)(C)C)c2)cc1,-1,1,-3,26,3,9,x,x
Cc1cc(C)n(C(=O)CCCn2nc(C)c([N+](=O)[O-])c2C)n1,0,2,-2,12,3,-2,x,x
CS(=O)(=O)c1ccc(S(=O)CC(=O)OCc2ccccc2)c([N+](=O)[O-])c1 (stereo not given),-3,95*,-1,-94,-94*,x,-91,-17
O=C(CCCCCCC(=O)Nc1ccccc1)NO,13*,88*,x,-52,u,-4,61*,97*
Cc1ccc(S(=O)(=O)N2CCN(C(=O)CCC(=O)Nc3ccc(F)cc3F)CC2)cc1,0,0,x,x,x,0,x,x
O=C(Nc1nnc(SCc2ccc(F)cc2)s1)C1CC(=O)N(Cc2ccccc2)C1 (stereo not given),-1,11*,1,2,-1,1,25*,12*
Cc1ccc(S(=O)(=O)N2CCC(=O)N(CCOC(=O)Nc3cccc(Cl)c3)CC2)cc1,-1,9.4*,0,14,2,4,42*,19*
Cc1ccc(C(=O)CCC(=O)OC(C)C(=O)NC2CCCCC2C)cc1 (stereo not given),0,3,x,x,x,1,x,x
CCN1CCN(C(=O)C2=CC(c3ccc(OC)cc3)=NS(=O)(=O)N2C)CC1,1,1,-4,-10,3,10,x,x
CCOC(=O)c1sc(NC(=O)CCN2CCCCCC2)c(C(=O)OCC)c1C,-1,10*,-1,193*,153,-2,15,7
